M18AAP inhibitor – blocks P. falciparum M18 aspartyl aminopeptidase | recombinant PfM18AAP, H-Glu-NHMec fluorogenic cleavage | inhibition, % at 7.35 µM | hit rate 1.2% among 290,000;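 active means inhibition above the campaign mean inhibition over all tested compounds plus 3 SD, cut at about 28% in these data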;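 further: 0% = plate median of test compound wells and 100% = 2 mM ZnCl2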
SUMO Mot1 rescue – inhibitors of SUMOylation pathway: yeast Mot1-301 growth rescue; hit rate 1% among 320,000; growth rescue, % at 18.8 µM; S. cerevisiae Mot1-301 growth rescue, ATP luminescence, 38.5C; percent above DMSO median, 100 means doubled;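 active means every valid replicate shows activation above 250% relative to neutral control wells; inactive means the rest, any valid replicate at or below 250%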;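 further: OY570 slx delta 5 strain wells were the positive control but not used for scaling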
HIF activator – HIF pathway transcriptional activation; U2OS HRE-luciferase reporter, luminescence; normalized: DMSO 0%, desferrioxamine 100%; activation, % at 7.5 µM (by protocol); hit rate 0.32% among 300,000;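 active means mean activation of at least 10% of the iron chelator positive control signal, with at least half of replicates also reaching 10%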
ALR H2O2 inh – blocks human ALR sulfhydryl oxidase activity; hit rate 3.8% among 290,000; inhibition, % (test concentration not listed); purified ALR, DTT oxidation, H2O2 HRP-luminol luminescence;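 active means mean replicate inhibition above about 79%, with every replicate also reaching it, limit read from the data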
Target sequence (P55789 whole entry, looked up): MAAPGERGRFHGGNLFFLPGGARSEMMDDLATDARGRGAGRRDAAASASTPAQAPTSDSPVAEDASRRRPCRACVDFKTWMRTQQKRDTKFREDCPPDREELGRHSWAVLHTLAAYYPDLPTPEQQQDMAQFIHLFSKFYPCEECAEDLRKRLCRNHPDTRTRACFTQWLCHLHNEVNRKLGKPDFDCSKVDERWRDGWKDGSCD
An asterisk follows results filed as active; . = no result shown. Compounds with a hit are over-represented: about 5.3% of the library has one in this group of screens.

SMILES | M18AAP inhibitor | SUMO Mot1 rescue | HIF activator | ALR H2O2 inh
COc1cccc(/C=N/NC(=S)Nc2cccnc2)c1 | 18 | -10 | 2 | 16
O=C(CSC1=NCCS1)c1ccc(Cl)cc1 | 0 | -8 | 1 | 98*
O=C(CCCSc1nc2ccccc2s1)Nc1nccs1 | 3 | 253 | 0 | .
CS(=O)(=O)Oc1ccc(/C=C2\C(=N)N3N=C(CC(=O)N4CCOCC4)SC3=NC2=O)cc1Cl | 6 | -13 | 0 | 82*
COc1cccc(C2/C(=C(\O)c3ccc4c(c3)OCCO4)C(=O)C(=O)N2CC2CCCO2)c1 (centres undefined) | 6 | 9 | . | 4
O=C(O)CN1C(=O)/C(=C/c2ccsc2)SC1=S | 29* | -6 | -1 | 30
O=C(c1ccccc1F)N1CCN(C2CCC(c3ccccc3)CC2)CC1 (centres undefined) | 9 | 282* | 0 | .
CCN(CC)c1ccc(NC(=O)c2cccnc2)cc1 | -4 | 364 | 2 | 99*
NC(=O)N=Nc1c(O)n(Cc2ccccc2)c2ccc(Br)cc12 | -7 | 3 | 1 | -28
CC(C)OC(=O)CSc1nc(Cc2ccccc2)nc2ccccc12 | 0 | . | -1 | 86*
Cn1c(-c2ccco2)n[nH]c1=S | -4 | 16 | 1 | 17
Cc1ccc(S(=O)(=O)NNC(=O)Nc2cccc(C)c2C)c(C)c1 | 4 | 4 | 0 | 3
Cc1oc(-c2ccccc2)nc1CSc1nc2c(c(=O)[nH]1)CCC2 | -7 | 21 | 0 | .
CCOC(=O)C(=NCCCN1CCOCC1)NNc1cccc(C(F)(F)F)c1 | -2 | 324* | -2 | 98*
O=C(N/N=C/c1coc2ccc(Cl)cc2c1=O)c1ccc(O)cc1 | 6 | -3 | 0 | 98*
c1ccc(-c2nnc3sc(-c4cc5ccccc5o4)nn23)cc1 | -3 | -2 | 17* | -8
Cc1noc(C)c1COc1ccccc1C(=O)N(C)Cc1ccc(C(C)(C)C)cc1 | . | -12 | . | .
O=C(CCN1CCN(c2ccccc2)CC1)c1ccc(Br)cc1 | -18 | -2 | 2 | 70
COc1cc(/C=N\NC(=O)C2CC3C=CC2C3)ccc1O (centres undefined) | 4 | -3 | 0 | 100*
c1ccc(Nc2nc(N3CCCC3)nc(N3CCCC3)n2)cc1 | 8 | 15 | 0 | -3
CN(C)[C@@H]1C(=O)C(C(=O)NCN2CCCC2)=C(O)[C@@]2(O)C(=O)C3=C(O)c4c(O)cccc4[C@@](C)(O)C3CC12 (some centres undefined) | 28* | . | . | .
N#C/C(=N\Nc1ccccc1)C(=N)N1CCCCC1 | -1 | -12 | 3 | 99*
O=C(O)c1cccc(-c2ccc(/C=N/Nc3ccc([N+](=O)[O-])cc3)o2)c1 | 18 | 311* | -1 | 19
COc1ccc(CCC(=O)N2CCCC(Nc3ccccc3)C2)cc1OC (centres undefined) | 7 | 11 | 0 | 98*
O=C(c1nc[nH]c1C(=O)N1CCc2ccccc2C1)N1CCc2ccccc2C1 | . | 3 | . | -1
SMILES | M18AAP inhibitor | SUMO Mot1 rescue | HIF activator | ALR H2O2 inh
CN1CCC(N(C)C(=O)c2ccc(Cl)c(S(=O)(=O)N3CCc4ccccc43)c2)CC1 | . | 10 | . | -6
COc1cccc(-c2c(NC(=O)c3ccco3)oc3ccccc3c2=O)c1 | -4 | 519* | 0 | 1
O=C(NNc1c2ccccc2nc2ccccc12)c1ccccc1O | -5 | -15 | 0 | 99*
Cn1c(=O)[nH]c(=O)c2c1nc1n2CCN1Cc1ccccc1 | 1 | -20 | 0 | -6
c1ccc2nc(N3CCCC3)c(N3CCCC3)nc2c1 | 2 | -10 | 1 | 99*
Cc1ccc(F)cc1NC(=O)CSCc1nc2sc(C)c(C)c2c(=O)[nH]1 | . | -2 | 0 | 97*
CCS/C(N)=N/N=C/c1cc(C)ccc1O | 31* | . | 1 | -4
CN(C)CCN(C)Cc1c2ccccc2c(CN(C)CCN(C)C)c2ccccc12 | 29* | -11 | 3 | -9
Cc1cc(C(=O)Nc2sc3c(c2C#N)CCCC3)no1 | 5 | 15 | 2 | 97*
CCOC(=O)N1CCC(NC(=O)c2ccc3snnc3c2)CC1 | -1 | -21 | 0 | 98*
Cc1cccc(N2CCN(c3cccc(C)c3)C2c2cccnc2)c1 | 0 | -4 | 1 | 95*
CC(C)(C)c1ccc(-c2nc3cc(N)ccc3o2)cc1 | -5 | -8 | 2 | 99*
O=C(O)COc1ccc(/C=N/Nc2nc(Nc3ccccc3)nc(N3CCCCC3)n2)cc1 | -4 | -12 | 0 | 30
O=C(Cn1cc(S(=O)(=O)Cc2ccc([N+](=O)[O-])cc2)c2ccccc21)N1CCOCC1 | 15 | -2 | 0 | -3
Cc1cccc(N2CCN(C(=O)Cn3nc(C)n4cccc4c3=O)CC2C)c1 (centres undefined) | 1 | -2 | 0 | 91*
Cc1ccc(C)c(NC(=O)COC(=O)c2ccc3ccccc3n2)c1 | . | -3 | . | .
CCOC(=O)c1c(N)sc(C(=O)N2CCOCC2)c1C | -9 | 8 | 0 | -2
CCOC(=O)COc1ccc(Br)cc1/C=C/c1[nH]c(=O)[nH]c(=O)c1[N+](=O)[O-] | 14 | -6 | 0 | 97*
CC1(C)Cc2c(C#N)c(SCCO)nc(N3CCOCC3)c2CO1 | 3 | 11 | 0 | -8
CCn1c(C)c(C(C)=O)c(N2CCN(c3ccccc3)CC2)nc1=S | 15 | 7 | 0 | 97*
CC(=O)N(c1cccc(Br)c1)c1nc(C)cc(C)c1C#N | -3 | 94 | 0 | 3
C/C(=N\Nc1ncc(Br)cn1)c1cccc([N+](=O)[O-])c1 | 2 | -12 | 0 | -4
Cc1cc(Br)cc(C)c1OCCCCN(C)C | 18 | -3 | 0 | 93*
CCCCC[C@H]1CN(Cc2ccccc2)C(=O)[C@@H]1CC(=O)NCc1ccccc1 | 7 | 7 | -2 | -14
c1ccc2c(c1)CC(N1CCCCC1)c1ccccc1N2 (centres undefined) | -10 | -4 | 0 | 85*
SMILES | M18AAP inhibitor | SUMO Mot1 rescue | HIF activator | ALR H2O2 inh
C#CC(=O)N(c1cccc(OC)c1)C(C(=O)NC1CCCC1)c1cccs1 (centres undefined) | -8 | 331* | -3 | 9
N#CC1=C(N)Oc2cc(N)ccc2C1c1ccsc1 (centres undefined) | 9 | -4 | -2 | -3
O=C(C1CC(=O)N(c2ccc(Cl)cc2)C1)N1CCCCCC1 (centres undefined) | -2 | 4 | 3 | 1
CCN1CCCc2cc(CN(CCN3CCOCC3)C(=S)Nc3cccc(C)c3)ccc21 | 15 | 260 | 0 | 95*
COc1cccc(C2Nc3ccccc3C(=O)N2O)c1O (centres undefined) | 1 | 13 | 1 | 87*
O=C(CNS(=O)(=O)c1ccc2ccccc2c1)OCc1csc(-c2ccccc2)n1 | 5 | -2 | 1 | 99*
O=C(CN1CCCCCC1)Nc1ccc(F)c(F)c1F | 1 | 11 | 0 | -11

Screens (PubChem BioAssay)
